# A selection: hits, their analogues and other compounds. The true share with any hit is near 7.4%.
# TSHR agonist: qHTS Assay for Agonists of the Thyroid Stimulating Hormone Receptor; Thyrotropin receptor (Homo sapiens), P16473; HEK293-CNG-TSHR cells (CNG channel as cAMP sensor), membrane potential dye, cAMP; Potency, µM (top dose mostly 57.1 µM), for the others: top-dose activation, hits mostly activators; hit rate 0.48% among 73,000; AID 926, 2007; active = well fitted activation curve with a large enough effect in the main read-out, with a control signal flat, not every such curve was filed as active; inconclusive = small, poorly fitted or top-dose-only effect, or a change in a side signal; inactive = no such curve, though single readings can be large or run the other way; % of control where 0% means no effect;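 note: the control signal comes from parental cells without the receptor; potency is the fitted concentration of half-maximal effect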
#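 HEK 293 cells stably expressing TSHR and a modified CNG channel, with CNG-only parental cells as counterscreen, were preloaded 60 min at room temperature with membrane potential dye containing 100 uM RO 20-1724. Compound exposure was 30 min, and depolarization was read as fluorescence at 590 nm.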
# HEK293 cAMP cs: qHTS Assay for Agonists of the Thyroid Stimulating Hormone Receptor: Activators of Intracellular cAMP Concentrations in Parental HEK 293; parental HEK293 CNG cAMP sensor, membrane potential fluorescence; Potency, µM (doses to about 57.1 µM), inactives show top-dose activation, most hits filed as activators; hit rate 2.5% among 73,000; note: potency is the fitted concentration of half-maximal effect; % of control where 0% means no effect; nearly all actives have a fitted effect of over 55% in size
#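 Parental HEK 293 cells stably expressing a cAMP-gated CNG channel were loaded with membrane potential dye containing 100 uM RO 20-1724 for 60 min. Compound added for 30 min; depolarization read as fluorescence intensity at 590 nm.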
# CRE-bla Fsk: Cell signaling CRE-BLA (Fsk stim); AID 662, 2007; Potency, µM (doses to about 38.2 µM), for the others: at the top dose activity change, negative = inhibition, usual class: activators; CHO CRE-bla reporter (cAMP response element driving beta-lactamase), forskolin EC10, beta-lactamase ratio; hit rate 2.5% among 71,000; active = well fitted activation curve with a large enough effect in the signal ratio, with a control signal flat, not every such curve was filed as active; inconclusive = small, poorly fitted or top-dose-only effect, or effect the other way, or a change in a side signal; the % refers to the signal ratio; note: potency is the fitted concentration of half-maximal effect; % of control where 0% means no effect
#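 Modulation of forskolin signalling: compounds in titration series added with EC10 NKH 477 to CHO cells carrying a CRE-driven beta-lactamase reporter, 3 h, 37C. CCF4 FRET ratio (460/530 nm, ex 405 nm) gives %activity and AC50.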
# Tau filament bind: qHTS Assay for Tau Filament Binding. Microtubule-associated protein tau (Homo sapiens), P10636. recombinant tau filaments, thioflavin S fluorescence, 15 h; filaments grown with octadecylsulfate alongside compound. Potency, µM (series often up to 57.1 µM), for inactives: at the top dose activity change, negative = inhibition. hit rate 2% among 71,000. AID 596, 2007;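 note: potency is the fitted concentration of half-maximal effect; % is set by controls: 0 for no effect and ±100 for the full control effect; actives lower thioflavin S fluorescence by blocking filaments or displacing dye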
# Target sequence (P10636 whole entry, looked up): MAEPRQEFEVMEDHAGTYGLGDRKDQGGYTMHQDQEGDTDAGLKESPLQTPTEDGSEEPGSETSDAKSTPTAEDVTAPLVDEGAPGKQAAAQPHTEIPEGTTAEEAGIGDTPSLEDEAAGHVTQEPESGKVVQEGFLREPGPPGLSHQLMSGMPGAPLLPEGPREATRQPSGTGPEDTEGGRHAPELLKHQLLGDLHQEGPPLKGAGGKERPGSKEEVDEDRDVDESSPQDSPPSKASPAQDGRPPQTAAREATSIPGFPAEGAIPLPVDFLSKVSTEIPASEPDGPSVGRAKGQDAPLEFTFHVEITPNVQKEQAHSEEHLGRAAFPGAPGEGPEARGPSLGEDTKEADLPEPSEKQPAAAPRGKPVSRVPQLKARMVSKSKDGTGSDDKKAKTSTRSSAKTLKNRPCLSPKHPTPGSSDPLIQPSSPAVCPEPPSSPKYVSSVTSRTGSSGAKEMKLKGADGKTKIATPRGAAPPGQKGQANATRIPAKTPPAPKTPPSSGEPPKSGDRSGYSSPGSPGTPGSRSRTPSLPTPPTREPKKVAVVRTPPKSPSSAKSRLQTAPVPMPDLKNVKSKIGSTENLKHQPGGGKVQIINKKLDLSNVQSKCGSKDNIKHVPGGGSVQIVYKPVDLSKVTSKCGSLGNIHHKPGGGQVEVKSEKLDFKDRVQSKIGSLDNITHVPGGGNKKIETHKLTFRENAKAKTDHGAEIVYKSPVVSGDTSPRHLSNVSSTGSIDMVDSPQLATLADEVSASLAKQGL
#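 Recombinant tau protein (human, 1 uM final) plus 30 uM ODS in HEPES pH 7.4 with NaCl, DTT and thioflavine S. Compound present from the start; fluorescence at 510 nm after 15 h, 37 C.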
# ERK AVP block: qHTS Assay for Inhibitors of the ERK Signaling Pathway using a Homogeneous Screening Assay; HEK293-V1b, vasopressin-stimulated pERK AlphaScreen; Potency, µM (highest dose often 57.5 µM), without a hit: at the top dose activity, negative = inhibition, actives largely listed as inhibitors; hit rate 0.99% among 72,000; AID 995, 2007; note: potency is the fitted concentration of half-maximal effect; % is set by controls: 0 for no effect and ±100 for the full control effect; nearly all actives have a fitted effect of over 55% in size
#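 Overnight-seeded V1b-HEK293 cells in 1% FBS got compound, then vasopressin (25 nM final, 5 min, 37C), then lysis buffer. AlphaScreen detection of phospho-ERK; activity normalized to basal and full-stimulation controls.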
# HEK293 cAMP cnt: Confirmation Concentration-Response Assay for Agonists of the Thyroid Stimulating Hormone Receptor: Activators of Intracellular cAMP Concentrations in Parental HEK 293. shares compounds with TSHR agonist. parental HEK293 CNG biosensor, cAMP membrane potential fluorescence. activity change, negative = inhibition, % at 32.9 µM. 150 tested, under 10 active. AID 953, 2007
# * marks the source's active call; other numbers are inactive results; i = inactive; ? = inconclusive; . = no result given; [ ] = another dose, or the depositor's remark. Unless noted, calls come from the whole dose curve; as a rule, active = well fitted curve in the direction sought with a large enough effect; inconclusive = small, poorly fitted or top-dose-only effect, or another doubt; inactive = no such curve, though single readings can be large; an effect the other way counts as inactive or inconclusive.
SMILES,TSHR agonist,HEK293 cAMP cs,CRE-bla Fsk,Tau filament bind,ERK AVP block,HEK293 cAMP cnt
COc1ccc(-c2nc3cnc(N(C)C)nc3n(C3CC3)c2=O)cc1,2%,10%,?,201%,38%,.
CC(=O)N1CCCc2cc(S(=O)(=O)N(CC(C)C)CC(C)C)ccc21,13µM*,14%,-14%,-5%,12%,14
O=C(CN(Cc1ccccc1Cl)C(=O)Cn1nnc(-c2cccs2)n1)NCC1CCCO1 (configuration not stated),6.3µM*,12%,-15%,-1%,10%,9
Cc1cc(SCNC(=O)c2ccccc2)ncn1,4%,17%,6%,-4%,27%,-3[25.6 µM]
CCN(CC)CCCn1c(-c2ccccc2)nc2c(N3CCOCC3)nc(C)nc21,15%,25%,6%,-2%,-2%,.
CN(c1ccccc1)c1nc(-n2ccnc2)nc(-n2ccnc2)n1,.,23%,?,33%,?,.
Cc1ccc2nc(SCC(=O)O)nc(C)c2c1,-7%,6%,7%,-11%,17%,13[25.6 µM]
COc1cccc(C2CC(c3ccccc3OC)n3nc(N)nc3N2)c1 (configuration not stated),5%,8%,3%,4%,-12%,6[25.6 µM]
CCOC(=O)c1cnn2c(C)cc(-c3ccccc3)nc12,-5%,-5%,?,-2%,-4%,.
O=C1CC(c2ccco2)CC2=C1C(c1ccccc1)n1nc(C(F)(F)F)nc1N2 (configuration not stated),0.63µM*,10%,14%,21%,7%,-7
N#Cc1nc(COc2ccccc2)oc1N1CCCCC1,?,?,16%,6%,-9%,.
Cn1cccc1Cc1nnc(SCC(N)=O)n1CCc1ccccc1,4%,3%,-4%,8%,-28%,3[25.6 µM]
Cc1cc(C)nc(N(C#N)CC(=O)N2CCC(C(N)=O)CC2)n1,.,1%,-1%,8%,-7%,-13
N#CCCn1c(=O)c(-c2cccc(C#N)c2)nc2cnc(Oc3ccccc3)nc21,-9%,5%,-4%,-14%,?,.
S=C(Nc1ccc2cn[nH]c2c1)Nc1ccc2cn[nH]c2c1,12%[11.4 µM],-2%[11.4 µM],3%[7.6 µM],-10%[11.4 µM],3%[11.5 µM],.
CCCS(=O)(=O)N1CCN(C(=O)c2ccc(-c3ccccc3)cc2)CC1,.,17%[11.4 µM],-28%[7.6 µM],6%[11.4 µM],-9%,17
CCN1C(=O)[C@H]2[C@H]3[C@H](O)[C@H](O)C/C(=N/O[C@@H]4O[C@@H](COC(C)=O)[C@@H](OC(C)=O)[C@@H](OC(C)=O)[C@H]4OC(C)=O)[C@@H]3CC[C@@H]2C1=O,-2%[11.4 µM],1%[11.4 µM],.,.,3%[11.5 µM],.
CCOC(=O)CCc1c(C)nc2c(c(C)nn2C(C)(C)C)c1C,25µM*,21%,22%,-7%,15%,13
Cc1cccc(NC(=O)CSc2nnc(-c3ccccc3)n2N)c1C,3%[11.4 µM],-13%,-22%,-2%,5%,-2[25.6 µM]
Cn1c(C(=O)N2CCN(c3ccc(Cl)cc3)CC2)cc2c(=O)n(C)c3ccccc3c21,0%,-1%,0%,4%,16%,.
Cc1oc2c(CN3CCOCC3)c(O)ccc2c(=O)c1-c1ccccc1,11%,10%,8%,1%,4%,-37[25.6 µM]
CN(C)Cc1cc(C(C)(C)C)cc(CNC2CCCCC2)c1O,?,?,-1%[7.6 µM],0%[11.4 µM],-8%[11.5 µM],.
O=C(O)C[C@H]1OCC=C2C[N@@+]3([O-])CC[C@]45c6ccccc6N[C@@H]4[C@@H]1[C@H]2C[C@H]53,-5%[11.4 µM],-5%[11.4 µM],5%[7.6 µM],5%[11.4 µM],8%[11.5 µM],.
COc1ccccc1C(=O)N1CCN(c2ccccn2)CC1,-1%,5%,.,.,.,.
Cc1occc1-c1nnc(SCC(=O)Nc2ccccc2)n1C(C)c1ccccc1 (configuration not stated),7.9µM*,31%,4%,-20%,?,-10
SMILES,TSHR agonist,HEK293 cAMP cs,CRE-bla Fsk,Tau filament bind,ERK AVP block,HEK293 cAMP cnt
Cc1ccc(C(C)C)c(OCC(=O)Nc2ccc(N3CCN(S(C)(=O)=O)CC3)cc2)c1,-38%,5%,-16%,2%,-18%,-30[25.6 µM]
COc1ccc(C(=O)N(Cc2ccco2)Cc2cccs2)c(O)c1,2.5µM*,24%,-20%,0%,14%,-7
N[C@H]1[C@@H](C(=O)O)[C@H]2C=C[C@H]1C2,8%[11.4 µM],-1%[11.4 µM],-1%[7.6 µM],-2%[11.4 µM],3%[11.5 µM],.
O=C(CN(c1ccc2c(c1)OCCO2)S(=O)(=O)c1ccccc1)NCc1ccco1,25µM*,1%,9%,-1%,-18%,7
C/C(=N/Nc1ccc2ccccc2n1)c1ccccc1O,-12%[11.4 µM],-8%[11.4 µM],-9%[7.6 µM],-6%[11.4 µM],-23%[11.5 µM],.
CCC(=O)N1CCc2cc(Br)cc(S(=O)(=O)N3CCCCCC3)c21,3%[11.4 µM],21%,14%,45%,-10%,.
COc1ccc(-n2c(=O)c(-c3cn(C)c4ccccc34)nc3cnc(N4CCNCC4)nc32)cc1,?,?,?,i,6%,.
C=Cc1c(C)/c2[n-]/c1=C\c1[n-]c(c(CC)c1C)/C=c1\[n-]c3c(c1C)C(=O)C(C(=O)[O-])C=3c1[n-]c(c(C)c1CCC(=O)[O-])\C=2.[Cu].[Na+].[Na+] (configuration not stated),.,.,.,.,-29%,.
O=C(C1COc2ccccc2O1)N1CCCC1 (configuration not stated),-1%,-2%,-3%,12%,4%,-2[25.6 µM]
CS(=O)(=O)N1CCN(C(=O)c2cc(-c3cccs3)nc3ccccc23)CC1,20µM*,-4%,5%,10%,-14%,-5
CCOC(=O)c1ccc(NS(=O)(=O)c2ccc3c(c2)oc(=O)n3C)cc1,3%,18%,-1%,-8%,.,.
Cc1nc2cnc(N3CCNCC3)nc2n(-c2ccccc2)c1=O,-1%,11%,?,-2%,6%,.
CCOc1cc(C(=O)N(C)c2ccccc2)cc(OCC)c1OCC,25µM*,15%,-3%,8%,-10%,9
C=CCn1c(NCc2ccc3c(c2)OCO3)nc2ccccc21,2%,16%,-2%,-14%,-17%,13[25.6 µM]
CSc1nc(NC(C)(C)C)nc(Oc2ccc(=O)[nH]n2)n1,25µM*,0%,7%,7%,-22%,-3
c1ccc(-n2cnc3cc(NCc4ccncc4)ccc32)cc1,-8%,-1%,?,-17%,?,1[25.6 µM]
N#Cc1c(C(F)(F)F)cc(-c2ccco2)nc1SCc1ccncc1,?,?,13%,61%,?,.
COc1ccc(CNc2ncnc3ccc(-c4ccoc4)cc23)c(OC)c1,?,?,-10%,172%,?,.
